# From PubChem
# PKM2 inhibitor = PKM2 (human) enzyme inhibition. purified PKM2, ATP generation, Kinase-Glo luminescence. Potency, µM (series often up to 57.5 µM), inactives show at the top dose activity change, negative = inhibition, most hits filed as inhibitors. actives 0.058% (n = 260,000). AID 1634; active = well fitted inhibition curve with a large enough effect; note: nearly all actives have a fitted effect of over 60% in size
# Target sequence (P14618 whole entry, looked up): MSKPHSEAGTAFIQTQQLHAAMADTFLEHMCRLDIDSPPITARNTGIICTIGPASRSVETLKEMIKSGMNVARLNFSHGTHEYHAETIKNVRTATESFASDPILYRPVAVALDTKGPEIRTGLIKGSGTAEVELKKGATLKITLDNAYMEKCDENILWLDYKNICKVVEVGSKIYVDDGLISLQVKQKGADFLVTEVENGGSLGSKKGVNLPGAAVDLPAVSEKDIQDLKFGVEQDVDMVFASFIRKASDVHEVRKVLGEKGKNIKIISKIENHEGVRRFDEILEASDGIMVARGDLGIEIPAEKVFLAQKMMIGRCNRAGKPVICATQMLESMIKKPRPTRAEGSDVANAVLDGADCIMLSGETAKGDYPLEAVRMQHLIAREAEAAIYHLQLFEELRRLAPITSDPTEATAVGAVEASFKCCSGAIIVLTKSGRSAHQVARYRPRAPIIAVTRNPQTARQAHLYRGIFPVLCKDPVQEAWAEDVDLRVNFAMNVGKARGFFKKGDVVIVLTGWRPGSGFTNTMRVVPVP
#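 Coupled luciferase luminescence (Kinase-Glo) detects ATP generated from 0.1 mM ADP and 0.5 mM PEP in imidazole buffer pH 7.2 with KCl, MgCl2; 1 h at room temperature. Enzyme at intermediate activity; normalized to uninhibited and no-enzyme controls.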
# The depositor's hits bear a star; [ ] = another dose, or the depositor's remark. This is one part of a sample in which hits are shown more often than they occur. Potency is the fitted concentration of half-maximal effect.
SMILES,PKM2 inhibitor
CNc1c([N+](=O)[O-])cnn1-c1ccc(Cl)cc1,108%
Cc1cncn1CCc1nc2c3ccccc3nc(SCC(=O)Nc3cccc(Cl)c3)n2n1,46%
Cc1ccc(CNC(=O)C2CC(c3cccc([N+](=O)[O-])c3)=NO2)o1 (stereo not given),58%
CC(=O)c1ccc(S(=O)(=O)Nc2ccc(-c3cn4c(n3)SCC4)cc2)cc1,43%
Cc1ccc(Nc2c(-c3ccc(C)o3)nc3cnccn23)cc1,64%
COc1ccc(-c2nc3oc4cc(OC)ccc4c(=O)c3c(=O)n2Cc2ccco2)cc1,33%
CN1CCCN(S(=O)(=O)c2ccc3ccccc3c2)CC1,92%
COc1ccccc1-c1nc(-c2ccccn2)no1,7.9µM*
CCNC(=O)COC(=O)c1sccc1C,33%
Cc1c(C(=O)Nc2cccc(N(C)S(C)(=O)=O)c2)cccc1[N+](=O)[O-],53%
Cc1ccc(-c2nc3ccccn3c2Nc2ccccc2)o1,67%
COc1ccc(C(=O)NNS(=O)(=O)c2ccccc2)cc1OC,2%
CCCCC1=CC2=C(c3ccco3)C(=O)C(C)(OC(=O)c3ccc(OC)cc3)C(=O)C2=CN1CC(C)C (stereo not given),68%[11.5 µM]
c1ccc2c(c1)Cc1cc3cc4c(cc3nc1-2)OCO4,8.9µM*
CSc1nc2ccc(NS(=O)(=O)c3ccc4c(c3)OCCO4)cc2s1,61%
COC(=O)c1cc(-c2ccc(C)o2)nc2ccccc12,56%
Cn1c(Cl)cnc1C1CC(=O)c2cc(Cl)ccc2O1 (stereo not given),32%
COc1ccccc1CNC(=O)N1CCN(S(=O)(=O)c2ccccc2)CC1,32%
Cc1ccc(-c2nc3ncccn3c2Nc2ccccc2C)o1,69%
Cc1ccc(C(=O)O/N=C(\N)c2nonc2N)cc1,13µM*
Cc1ccc2nc(C)cc(C(=O)N3CCCC(CO)(Cc4ccccc4C)C3)c2c1 (stereo not given),32%
Cc1ccc(C(=O)OCn2ncc(Cl)c(Cl)c2=O)cc1,31%
Clc1ccccc1Nc1nnc(-c2ccncc2)s1,13µM*
COc1ccc(N=Nc2n(C)c3ccccc3[n+]2C)cc1,13µM*
Oc1cc2c(cc1CN1CCc3ccccc3C1)OCO2,32%
SMILES,PKM2 inhibitor
O=C(NCc1ccc2c(c1)OCO2)c1ccc(C2SCC(=O)N2Cc2ccco2)cc1 (stereo not given),54%
CCn1ccnc1CN(C)Cc1cn(-c2cc(C)ccc2C)nc1-c1ccccc1,32%
Cc1noc(C)c1COc1cccc(C(=O)Oc2ccc3c(c2)OCO3)c1,1%
Cc1ccc(/C=N/N2CCN(C3c4ccccc4-c4ccccc43)CC2)o1,50%
Cc1ccc(NS(=O)(=O)c2c(C)nc3sccn3c2=O)cc1C,81%
O=C1/C(=C/c2ccc(Cl)cc2)NC(=S)N1Cc1cccnc1,40%
Cc1ccsc1/C=C1\CCc2ccccc2C1=O,25µM*
COc1ccc(-c2ncccc2OC(=O)C23CC4CC(CC(C4)C2)C3)cc1OC,34%
CC(N)(C(=O)O)c1cccc(OCc2cccc(Cl)c2)c1 (stereo not given),-8%
CC1(C)CC(=O)C(C(C2=C(O)CC(C)(C)CC2=O)c2ccc(Br)s2)C(=O)C1 (stereo not given),44%
c1ccc2nc(-c3nc4ccccc4o3)ccc2c1,18µM*
Cc1nc(-c2ccc(Cl)cc2)sc1C1(C)CC(c2ccc(F)cc2)=NO1 (stereo not given),-2%
COc1ccc2nc(/N=C/c3c(C)[nH]n(-c4ccc(C)cc4)c3=O)sc2c1,14µM*
COc1cccc(-n2cn[nH]c2=S)c1,14µM*
Cc1cc(C)c(S(=O)(=O)N(C)CC(=O)NCc2ccncc2)c(C)c1,56%
COc1ccc(OCC(O)CNS(=O)(=O)c2cccc(Cl)c2)cc1 (stereo not given),36%
COc1cc(/C=N/NC(=O)C2c3ccccc3Oc3ccccc32)ccc1O,66%
Cc1ccc(Nc2c(-c3ccc(C)o3)nc3ncccn23)cc1,57%
COC(=O)C1=C(C)N(Cc2ccco2)C(=O)N[C@H]1c1cccc(C(F)(F)F)c1,43%
O=C1N(CCCl)c2ccc(Br)cc2C12OCCO2,56%
COc1ccc(C(=O)N2CCC(n3c(C)nc4cc(F)ccc43)CC2)cc1,79%
OC(CNCCCCNCC(O)C(F)(F)F)C(F)(F)F (stereo not given),7%
Cc1oc(=O)c(NC(=O)c2cccc(Cl)c2)cc1C(=O)c1ccccc1,83%
COc1cccc(/C=N/Nc2ncnc3c2[nH]c2ccc(C)cc23)c1OC,57%
COc1ccccc1NS(=O)(=O)c1cc(C(=O)NCCC(C)C)ccc1F,118%
COc1ccc(/C=N/Nc2nccnc2Cl)cc1,13µM*
Cc1ccc(CNC(=O)CCNC(=O)Cn2ccc3ccccc3c2=O)o1,49%
Cc1ccc(N2C(=O)c3ccccc3C2O)nc1 (stereo not given),11µM*
COc1ccc(-c2csc(NC(=O)CSc3nc(C)nc4sc(C(=O)O)c(C)c34)n2)cc1,45%
